Screens deposited in PubChem BioAssay by several laboratories.
Mtb FBA inh = inhibits M. tuberculosis FBA enzyme. inhibition, % at 1 µM. AID 588726. purified M. tuberculosis FBA, fluorescence read-out. 360,000 compounds, 2.3% hits. P9WQA3; in the data active means inhibition above about 27%
Target sequence (P9WQA3 whole entry, looked up): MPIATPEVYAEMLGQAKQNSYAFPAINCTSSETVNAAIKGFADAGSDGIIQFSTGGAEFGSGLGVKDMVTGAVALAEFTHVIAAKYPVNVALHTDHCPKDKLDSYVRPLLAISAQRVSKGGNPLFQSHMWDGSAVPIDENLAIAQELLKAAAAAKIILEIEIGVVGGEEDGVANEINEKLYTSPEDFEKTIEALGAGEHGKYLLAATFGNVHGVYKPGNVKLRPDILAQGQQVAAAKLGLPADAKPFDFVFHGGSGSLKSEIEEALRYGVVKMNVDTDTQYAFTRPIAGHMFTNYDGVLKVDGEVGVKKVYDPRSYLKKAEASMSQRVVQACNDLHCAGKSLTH
GDH-TPI counter = GDH-TPI coupled enzyme inhibition counter-screen; inhibition, % at 4.8 µM; 360,000 compounds, 1.2% hits; AID 588335; GDH-TPI coupled enzyme counterscreen, NADH absorbance; in the data active means inhibition above about 30%
Mtb betalactam = beta-lactam sensitization of Mtb H37Rv; M. tuberculosis H37Rv growth with meropenem, percent inhibition; inhibition, % at 25 µM; 330,000 compounds, 0.27% hits; AID 434955; call rule not given here;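 further: growth measured after seven days incubation then overnight dye step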
UGM FP inh = inhibitors of M. tuberculosis UDP-galactopyranose mutase; P9WIQ1; purified UGM, fluorescence polarization probe displacement; inhibition, % at 10 µM; 320,000 compounds, 0.06% hits; AID 504406; in the data active means inhibition above about 10%, passing the limit was not always enough; inconclusive means no clear call, values can overlap the other calls
RecA intein inh = blocks M. tuberculosis RecA intein splicing. P9WHJ3. cell-free RecA intein splicing, fluorescence. inhibition, % (no concentration beside the values). 290,000 compounds, 0.75% hits. AID 2221; in the data active means inhibition above about 30%; inconclusive means no clear call, values can overlap the other calls
Rv3671c protease = inhibitors of M. tuberculosis serine protease Rv3671c. inhibition, % at 5.96 µM. 320,000 compounds, 0.048% hits. AID 2606. P9WHR9; in the data active means inhibition above about 38%;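 further: extracellular domain of Rv3671c used as enzyme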
Each line names hits and unclear results; the compound was inactive in the other large screens. Only some compounds are listed: those with a hit (about 4% of all), similar ones and a draw of the others.

CC1=CC(c2ccc(Cl)cc2)n2nc(NC(=O)CCC(=O)O)nc2N1 (stereo not given)	Mtb FBA inh 115
O=S(=O)(Nc1nc2ccccc2nc1NCc1ccco1)c1cccs1	GDH-TPI counter 32
CCCSc1nc(N)c2c3c(sc2n1)CN(C)CC3	Mtb FBA inh 40.6
C/C(CC(=O)Nc1cccnc1)=N\NC(=O)C(=O)NC(C)C	none
COc1cc(C(=O)N/N=C/c2sccc2C)cc(OC)c1OC	none (no result: Mtb betalactam, UGM FP inh, Rv3671c protease)
CN(C)c1ccc(/C=N/NC(=O)C(=O)N2CCCCCC2)cc1	GDH-TPI counter 35.5 (no result: RecA intein inh)
COc1cccc(-c2c(C(=O)N/N=C(\C)c3cccs3)nnn2-c2nonc2N)c1	GDH-TPI counter 30.8
O=[N+]([O-])c1cccc(-c2ccc(C(=S)N3CCOCC3)o2)c1	GDH-TPI counter 41
COc1ccc(-n2nc3cc(C)c(N)cc3n2)cc1Cl	GDH-TPI counter 36
Cc1onc(-c2ccccc2)c1C(=O)N(CC(C)C)c1c(N)n(CC(C)C)c(=O)[nH]c1=O	none (no result: RecA intein inh)
COc1ccc(-c2nc3ccccc3s2)cc1O	GDH-TPI counter 36
CCOC(=O)c1ccc(NC2=CC(=O)CC(c3ccco3)C2)cc1 (stereo not given)	GDH-TPI counter 60
Cc1c(OC(C)C(=O)NCc2ccccn2)ccc2c3c(c(=O)oc12)CCC3 (stereo not given)	Mtb FBA inh 30
Nc1cc(N)cc(C(=O)c2ccccc2)c1	none (no result: GDH-TPI counter, Mtb betalactam, UGM FP inh, RecA intein inh, Rv3671c protease)
COc1ccc(C2=NS(=O)(=O)N(C)C(C(=O)N3CCC(C)CC3)=C2)cc1	GDH-TPI counter 31.1
CCCCOc1ccc(C2OC34CCCCC3C(C#N)(C#N)C2(C#N)C(=N)O4)cc1 (stereo not given)	Mtb FBA inh 73
CSc1ncccc1C(=O)OC(C)C(=O)Nc1ccc2c(c1)OCCO2 (stereo not given)	none (no result: Mtb betalactam, UGM FP inh, RecA intein inh, Rv3671c protease)
Cc1cc(=O)oc2ccc(OC(C)C(=O)O)cc12 (stereo not given)	none
Cc1ccc(C(=O)c2cc(C)sc2N)cc1	none
CCOC(=O)C1=C(C)OC(N)=C(C#N)C1c1ccc(OC)c(CSc2ccccn2)c1 (stereo not given)	none
C/C=C(/C)C(=O)O[C@@H]1[C@H](OC(=O)C=C(C)C)c2c(ccc3ccc(=O)oc23)OC1(C)C	none
COc1ccc(S(=O)(=O)N2CCCCC2c2cc(C(=O)Nc3ccc(F)c(Cl)c3)no2)cc1 (stereo not given)	none (no result: Mtb betalactam, UGM FP inh, RecA intein inh, Rv3671c protease)
CC(=O)c1cccc(Nc2cc(C)nc3c(C)cccc23)c1	none
O=C(COc1ccccc1F)c1ccc(O)cc1O	GDH-TPI counter 50
CCC(=O)Nc1nc2ccc(NC(C)=O)cc2s1	none (no result: RecA intein inh)
CC(C)(NO)/C(=N\O)c1ccccc1	Mtb FBA inh 54
Clc1ccccc1CSc1nc2ccncc2[nH]1	none
O=C(C1CCCN1C(=O)c1cccs1)N1CCN(S(=O)(=O)c2ccc(F)cc2)CC1 (stereo not given)	none (no result: RecA intein inh)
CCN1CCN(C(=O)c2ccc(Cl)c(S(=O)(=O)N3CCCCC3)c2)CC1	none
COc1nc(-c2ccccc2)cc(-c2ccc(OC)c(OC)c2)n1	GDH-TPI counter 36.0
Cc1ccc(Cn2c(=N)c(C(=O)NCCN3CCOCC3)cc3c(=O)n4ccccc4nc32)cc1	none
CC(C)(C)C(=O)Nc1ccc(S(=O)(=O)Nc2nccs2)cc1	none
CC1=C/C(=C\C=C(C#N)C#N)N(C)c2ccccc21	none (no result: RecA intein inh)
CC(C)CN(c1ccccc1)S(=O)(=O)c1nnc(NC(=O)c2ccco2)s1	GDH-TPI counter 35
O=C(COC(=O)CN1C(=O)NC2(CCCC2)C1=O)NCc1ccc(Cl)cc1Cl	UGM FP inh 11 (no result: RecA intein inh)
COc1ccccc1N1CCN(C2CCCN(C(=O)c3ccsc3)C2)CC1 (stereo not given)	none
Cc1cccc(-c2nc(C#N)c(N3CCCCCC3)o2)c1	Mtb FBA inh 138.5
COc1cccc(/C=N/Nc2ncnc3scc(-c4ccccc4)c23)c1O	GDH-TPI counter 32
O=C(NC(=S)NC1CCN(Cc2ccccc2)CC1)c1ccc(F)cc1	Mtb FBA inh active
Clc1ccc2nnnc(-c3ccccc3)c2c1	RecA intein inh 56
O=C(c1ccco1)N1CCN(c2ccc(N3CCCCC3)nn2)CC1	none
Clc1ccc(Cc2ccccn2)cc1	none (no result: Mtb betalactam, UGM FP inh, RecA intein inh, Rv3671c protease)
Cc1nn(C(C)C(=O)NC2CCCCCC2)c(=O)c2nn(-c3ccccc3)c(C)c12 (stereo not given)	none
Cc1c(Cl)cccc1NC(=O)CC1NCCNC1=O (stereo not given)	Mtb FBA inh active
Cc1ccc2nc(-c3ccccc3N)[nH]c2c1	Mtb FBA inh active
O=C(c1ccccc1)c1ccc(O)cc1O	GDH-TPI counter 52, UGM FP inh inconclusive
O=C(CCl)c1ccc2c(c1)CCN2C(=O)C1CC1	RecA intein inh 60.4 (no result: Mtb FBA inh, GDH-TPI counter)
COc1cccc(N=Nc2c(N)[nH]n3c(=O)cc(-c4ccccc4)nc23)c1	none
O=C(CN1C(=O)S/C(=C\c2ccccc2Cl)C1=O)NCCCn1ccnc1	GDH-TPI counter 35.3
O=S1(=O)CC(N2CC=CC2)CN1C1CCCCC1 (stereo not given)	none (no result: GDH-TPI counter, Mtb betalactam, UGM FP inh, RecA intein inh, Rv3671c protease)
CCCn1c(=O)[nH]c(=O)c2c1nc(-c1ccc(C#N)cc1)n2CCOC	Mtb FBA inh active
COc1ccncc1-c1ccc(C2=CC(=O)CC(C)(C)C2=O)cc1	none (no result: Mtb betalactam, UGM FP inh, RecA intein inh, Rv3671c protease)
O=C(c1cc2c(s1)-c1ccccc1OC2)N1CCc2ccccc2C1	none
COC(=O)/C=c1\sc2ncnn2c1=O	none
COc1cc(OC)c(OC)cc1/C=C/c1cc(C(=O)O)c2ccccc2n1	none
COc1ccc(C2CC(c3cccs3)=NN2C(=O)CSC2=NCCS2)cc1 (stereo not given)	RecA intein inh 41
Cc1cc(C)cc(Cn2c3ccc(NC(=S)NC4CCCCC4)cc3c(=O)n2C)c1	none (no result: Mtb betalactam, UGM FP inh, RecA intein inh, Rv3671c protease)
CCC(C)NS(=O)(=O)c1ccc(NC(=O)CNCc2cccs2)cc1 (stereo not given)	none (no result: Mtb betalactam, UGM FP inh, RecA intein inh, Rv3671c protease)
NS(=O)(=O)c1ccc(NC(=O)/C=C/c2cccs2)cc1	GDH-TPI counter 72
Oc1[nH]c2ccccc2c1C1=NCCCC1	none
CC(=O)Oc1ccc2c(=O)c(/C=N/c3cc(=O)[nH]c(=S)[nH]3)coc2c1	GDH-TPI counter 54
COCCn1c(-c2ccc(C#N)cc2)nc2c1c(=O)[nH]c(=O)n2Cc1ccccc1	Mtb FBA inh active
CN(c1ccc(C(=O)Nc2ccc(Cl)cn2)cc1)S(=O)(=O)c1ccccc1	none
O=C(NCc1cccnc1)c1cnc2sccn2c1=O	GDH-TPI counter 41.3
